Laboratory results published in article PMC5540273 (PLoS ONE, 2017).

Each compound was assayed on AURKA. Settings: concentration: 1 μM, replicates: in singlicate; n = 1.
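Also: KINOMEscan kinase panel screen.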

Structure (SMILES)	%Inh [%]
COc1cc(Nc2nccc(N3CCC(NS(=O)(=O)c4ccc(NC(C)=O)cc4)CC3)n2)cc(OC)c1OC [GSK1379825]	59
Cc1cc(-c2ccnc(Nc3cccc(C#N)c3)n2)cc(C)c1O [GSK1440913]	47
Cc1ccc(C)c(NC(=O)Nc2ccc(C)c(-c3ccc(C(=O)Nc4ccncc4)cc3)c2)c1 [GSK1398473]	0
CN(C)CCNS(=O)(=O)c1ccc(-c2ccnc3[nH]ccc23)cc1 [GSK977620]	2
O=C(Nc1n[nH]c2nc(-c3cccc(O)c3)ccc12)C1CC1 [SB-711805]	9
COc1cccc(C2=C(Nc3cccc(O)c3)C(=O)NC2=O)c1 [SB-390771]	16
CSc1ccc(NC2=C(c3ccc(Cl)cc3)C(=O)NC2=O)cc1 [SB-317658]	32
Cc1ccc(O)cc1Nc1ccnc2cc(-c3ccc(CN4CCCCC4)o3)ccc12 [GW557777]	0
Fc1cc(Cl)ccc1Nc1ccnc2cc(-c3ccc(CN4CCOCC4)o3)ccc12 [GW560109]	89
COC(=O)Nc1nc2ccc(Oc3ccc(NC(=O)Nc4cc(C(F)(F)F)ccc4F)cc3)cc2[nH]1.Cl [GW654607]	0
CN(c1ccc(NC(=O)N2CCN(CCCN3CCOCC3)CC2)cc1)c1ccnc(Nc2ccc(CS(C)(=O)=O)cc2)n1.Cl [GW830899]	84
CCn1c(-c2nonc2N)nc2c(-c3ccccc3)ncc(OCCCN)c21.O=C(O)C(F)(F)F.O=C(O)C(F)(F)F [GSK260205]	0
COc1cc(Nc2nccc(N3CCC(NC(=O)Nc4ccc5c(c4)OCO5)C3)n2)cc(OC)c1OC (stereo not shown) [GSK1379766]	86
Cc1ccc(NC(=O)c2ccnc(N3CCCCC3)c2)cc1-c1ccc(C(=O)NCC2CC2)cc1 [GW775610]	66
COC(=O)Nc1nc2ccc(Oc3ccc(CC(=O)Nc4cc(C(F)(F)F)ccc4F)cc3)cc2[nH]1 [GW680903]	0
COc1ccc(NC(=O)c2ccoc2)cc1-c1ccc(C(=O)NCC2CC2)cc1 [GW810437]	1
Cc1cccc(Nc2nc(NCCN)ncc2C(N)=O)c1 [GSK1292139]	18
Cl.N#CCc1ccc(Nc2nccc(Nc3ccc(Oc4ccccc4)cc3)n2)cc1 [GW639905]	6
Fc1cc(Cl)ccc1Nc1ccnc2cc(-c3ccc(CN4CCSCC4)o3)ccc12 [GW560106]	100

Structure (SMILES)	%Inh [%]
NCCC(NC(=O)c1cc(Br)c(-c2ccnc3[nH]ccc23)s1)c1ccccc1.O=C(O)C(F)(F)F.O=C(O)C(F)(F)F (stereo not shown) [GSK1307810]	87
O=C(O)C(F)(F)F.O=c1[nH]ccc2nc(N[C@@H]3CCNC3)nc(Nc3ccc4c(c3)S(=O)(=O)CC4)c12 [GSK2181306]	83
Cc1ccccc1CC(=O)N1CCc2cc(-c3cn(C)c4ncnc(N)c34)ccc21 [GSK2603346]	27
CCNC(=O)/C=C/c1n[nH]c2cc(Sc3ccccc3C(=O)NC)ccc12	86
Nc1ncc(-c2ccc3nccc(-c4ccncc4)c3c2)cc1S(=O)(=O)N1CCCCC1 [GSK1693850]	59
CS(=O)(=O)c1cccc(CNc2nc(Nc3ccc4c(c3)CCC(=O)N4)ncc2C(F)(F)F)c1	97.8
COc1ccc(C)c(Nc2ccnc(Nc3ccc(-c4cnc[nH]4)cc3)n2)c1.Cl [GW784041]	20
O=C(O)C(F)(F)F.O=c1[nH]ccc2nc(N[C@@H]3CCNC3)nc(Nc3cc(Cl)cc(Cl)c3)c12 [GSK2188764]	97.3
Cl.Cl.NC(CNC(=O)c1cc(Br)c(-c2ccnc3[nH]ccc23)s1)c1ccccc1 (stereo not shown) [GSK1322949]	67
COC(=O)Nc1nc2cc(Oc3ccc(NC(=O)Nc4cccc(SC)c4)cc3)ccc2[nH]1.Cl [GW697999]	0
CCOc1nccc(-c2c(-c3ccc(F)cc3)ncn2C2CCNCC2)n1 [SB-249175]	52
Cl.Cl.NCC(NC(=O)c1cc(-c2cccnc2)c(-c2ccnc3[nH]ccc23)s1)c1ccccc1 (stereo not shown) [GSK1323434]	15
Nc1ncnc2scc(-c3ccc(NC(=O)Cc4cc(F)ccc4F)cc3)c12.O=C(O)C(F)(F)F [SB-731254-M]	53
Cn1cc(-c2ccc3c(c2)CCN3C(=O)Cc2cc(F)cc(C(F)(F)F)c2)c2c(N)ncnc21 [GSK2635225]	20
COc1cccc2c(-c3ccncc3)c(-c3ccc(F)cc3)nn12 [GW468513]	0
COc1cccc(NC(=O)NCCNc2ccnc(Nc3ccc(F)cc3)n2)c1 [GSK1379879]	19
Cn1cc(-c2ccc3c(c2)CCN3C(=O)Cc2cc(F)cc(F)c2F)c2c(N)ncnc21 [GSK2634140]	18
CN(C)CCOc1ccc(-c2cc(-c3ccc(Cl)c(O)c3)c(-c3ccncc3)[nH]2)cc1.Cl.Cl [SB-684387]	21
